Calls of active or inactive are those of the source. Rule for the calls: active = hit-call score of the fitted dose curve at least 0.9, where 1 is the maximum; inactive = score below 0.9.
Assay: ATG_Ets_CIS: Attagene CIS-FACTORIAL HepG2 Assay for human Erythroblast Transformation Specific (ETS) (AID 2282941)
Conditions: HepG2 ETS cis-reporter transcription, actives raise or lower the signal
Description: ATG_CIS is a cell-based, multiplexed-readout assay that uses HepG2, a human liver cell line, with measurements taken at 24 hours after chemical dosing in a 24-well plate.ATG_Ets_CIS is one of 52 assay component(s) measured or calculated from the ATG_CIS assay. It is designed to make measurements of mRNA induction, a form of inducible reporter, as detected with fluorescence intensity signals by Reverse transcription polymerase chain reaction (RT-PCR) and Capillary electrophoresis technology.Data from the assay component ATG_Ets_CIS was analyzed into 1 assay endpoint. This assay endpoint, ATG_Ets_CIS, was analyzed with bidirectional fitting relative to DMSO as the negative control and baseline of activity. Using a type of inducible reporter, measures of mRNA for gain or loss-of-signal activity can be used to understand the reporter gene at the transcription factor-level as they relate to the gene ETS1. Furthermore, this assay endpoint can be referred to as a primary readout, because this assay has produced multiple assay endpoints where this one serves a reporter gene function. To generalize the intended target to other relatable targets, this assay endpoint is annotated to the dna binding intended target family, where the subfamily is winged helix-turn-helix.
Human liver HepG2 cells are transiently transfected with multiple reporter transcription units (MRTUs) in 6-well plates using FuGene 6 reagent (Roche; 3 ml FuGene/1 mg DNA). The MRTU constructs are regulated by a cis-regulating element (promoter). […] A major difference between the CIS and TRANS system is that in CIS activities of endogenous TFs are measured, whereas the TRANS assay evaluates changes in activities of exogenous, chimeric NR-Gal4 proteins. […] At the end of 24 hour incubation, total RNA was isolated using TriZol reagent (Invitrogen). The isolated RNA is then reverse-transcribed using oligo(dT) primer and Mo-MLV reverse transcriptase (Invitrogen) with DNAse I (Ambion) treatment for 30 min. The one-tenth of the produced cDNA was amplified by PCR using Taq DNA polymerase (Invitrogen) and two reporter sequence-specific primers. The PCR products were fluorescently labeled by primer extension with 6-arboxyfluorescein (6-FAM) 5'-labeled reporter sequence-specific primer (2 min at 95 C, 20 s at 68 C and 10 min at 72 C) and these products were digested with 5U of HpaI (New England Biolabs) for 2h at 37 C. The fragments were purified using Qiaquick PCR columns (Qiagen), analyzed on an ABI 3130xL genetic analyzer (Applied Biosystems) with peak positions identified by using a set of X-rhodamine (ROX)-labeled MapMarker1000 molecular weight standards (BioVentures). The raw capillary electrophoresis data was processed using Attagraph software (Attagene).

SMILES | outcome | AC50
CCCCCCC1CCCC(=O)O1 (stereo not given) | inactive | –
CC(O)(P(=O)(O)O)P(=O)(O)O | inactive | –
Cc1cc(O)cc(C)c1Cl | inactive | –
Cc1cccnc1 | – | 165 µM (active)
C=C(C)C(=O)OCCCCCC | inactive | –
C=CN1CCCCCC1=O | inactive | –
CC1(C)S[C@@H]2[C@H](NC(=O)[C@H](N)c3ccccc3)C(=O)N2[C@H]1C(=O)O | inactive | –
CCCCCCCCCCC1CO1 (stereo not given) | inactive | –
O=C(O)/C=C/C(=O)O | inactive | –
COC(=O)/C=C\C(=O)OC | – | 100 µM (active)
CCCc1c(OCCCCc2nn[nH]n2)ccc(C(C)=O)c1O | inactive | –
NC(=O)c1ccc([N+](=O)[O-])cc1Cl | inactive | –
CCCCOC(=O)COc1ccc(Cl)cc1Cl | inactive | –
Cc1cc2nc3c(=O)[nH]c(=O)nc-3n(C[C@H](O)[C@H](O)[C@H](O)CO)c2cc1C | inactive | –
[O-][n+]1ccc(Cl)cc1 | inactive | –
Cc1ccccc1S(N)(=O)=O | inactive | –
CC/C=C\CCO | inactive | –
Oc1cccc2ccccc12 | inactive | –
CCO[Si](CCCN)(OCC)OCC | inactive | –
CCCCCCCCCC/C=C/C1CC(=O)OC1=O (stereo not given) | inactive | –

SMILES | outcome | AC50
O=[N+]([O-])c1ccccc1C(F)(F)F | inactive | –
CN(C)N=Nc1ccccc1 | inactive | –
CC(C)n1c(/C=C/[C@@H](O)C[C@@H](O)CC(=O)O)c(-c2ccc(F)cc2)c2ccccc21 | inactive | –
CCC(=O)OCc1ccc(OC)cc1 | inactive | –
C[Si](C)(C)O[Si](C)(C)O[Si](C)(C)C | inactive | –
O=C(O)Cc1c[nH]c2ccccc12 | inactive | –
COc1ccc2ccccc2c1 | inactive | –
CCC(C)=NO | inactive | –
O=C1NC(=O)[C@@H]2CC=CC[C@H]12 | inactive | –
CC(C)=CCOC(=O)c1ccccc1 | inactive | –
Clc1ccc(Sc2cc(Cl)c(Cl)cc2Cl)cc1 | inactive | –
Nc1nnc(-c2ccc([N+](=O)[O-])o2)o1 | inactive | –
CCCCCCC(O)CCCCCCCCCCC(=O)OC (stereo not given) | inactive | –
O=C(C1CCCCC1)N1CC(=O)N2CCc3ccccc3C2C1 (stereo not given) | inactive | –
CC(=O)CCc1ccccc1 | inactive | –
CCOc1ccc2c(c1)C(C)CC(C)(C)N2 (stereo not given) | inactive | –
Cc1ccccc1S(=O)(=O)O | inactive | –
CC(C)CC(=O)CC(C)CC(C)C (stereo not given) | inactive | –
O=C(O)/C=C\C(=O)O | inactive | –
CC(C)CC(=O)O | inactive | –
